Measurements reported in the supplement of paper PMC7411054.

Legend:
Assay in all cases: phenotypically active (imaging signature differs from DMSO and reproducible) at any of 0.3-9 uM (binary (1 = active, 0 = inactive)); higher = active
Conditions in all cases: treatment time: 24 h
A549-ACTB-RAB5A = system: A549-ACTB-RAB5A
How it was run: (§1)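 Each of fifteen gene-edited A549, HepG2 and WPMY1 reporter lines, marked with BFP for segmentation and GFP and RFP/FusionRed, was treated in four wells at 0.3, 1, 3 or 9 µM for 24 h prior to live imaging. Normalisation of per-well live-cell features used solvent control wells. Deviation needed ≥3 of 4 wells beyond the 95th percentile of control Euclidean distances, and reproducibility needed a median replicate Pearson correlation above the 95th percentile of non-replicates. Both were required for phenotypic activity.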

A549-CANX-COX4 = system: A549-CANX-COX4
How it was run: as §1

A549-GM130-SQSTM1 = system: A549-GM130-SQSTM1
How it was run: as §1

A549-TP53BP1-CLTA = system: A549-TP53BP1-CLTA
How it was run: as §1

A549-TUBA1B-RELA = system: A549-TUBA1B-RELA
How it was run: as §1

HepG2-ACTB-RAB5A = system: HepG2-ACTB-RAB5A
How it was run: as §1

HepG2-CANX-COX4 = system: HepG2-CANX-COX4
How it was run: as §1

HepG2-GM130-SQSTM1 = system: HepG2-GM130-SQSTM1
How it was run: as §1

HepG2-TP53BP1-CLTA = system: HepG2-TP53BP1-CLTA
How it was run: as §1

HepG2-TUBA1B-RELA = system: HepG2-TUBA1B-RELA
How it was run: as §1

WPMY1-ACTB-RAB5A = system: WPMY1-ACTB-RAB5A
How it was run: as §1

WPMY1-CANX-COX4 = system: WPMY1-CANX-COX4
How it was run: as §1

WPMY1-GM130-SQSTM1 = system: WPMY1-GM130-SQSTM1
How it was run: as §1

WPMY1-TP53BP1-CLTA = system: WPMY1-TP53BP1-CLTA
How it was run: as §1

WPMY1-TUBA1B-RELA = system: WPMY1-TUBA1B-RELA
How it was run: as §1

Measured: phenotypically active

CC(=O)[C@H]1CC[C@H]2[C@@H]3CCC4=CC(=O)CC[C@]4(C)[C@H]3CC[C@]12C [progesterone]
inactive: A549-ACTB-RAB5A 0 | A549-CANX-COX4 0 | A549-GM130-SQSTM1 0 | A549-TP53BP1-CLTA 0 | A549-TUBA1B-RELA 0 | HepG2-ACTB-RAB5A 0 | HepG2-CANX-COX4 0 | HepG2-GM130-SQSTM1 0 | HepG2-TP53BP1-CLTA 0 | HepG2-TUBA1B-RELA 0 | WPMY1-ACTB-RAB5A 0 | WPMY1-CANX-COX4 0 | WPMY1-GM130-SQSTM1 0 | WPMY1-TP53BP1-CLTA 0 | WPMY1-TUBA1B-RELA 0

O=C(O)[C@H](O)[C@@H](O)[C@H](O[C@@H]1O[C@H](CO)[C@H](O)[C@H](O)[C@H]1O)[C@H](O)CO [Lactobionic acid]
inactive: A549-ACTB-RAB5A 0 | A549-CANX-COX4 0 | A549-GM130-SQSTM1 0 | A549-TP53BP1-CLTA 0 | A549-TUBA1B-RELA 0 | HepG2-ACTB-RAB5A 0 | HepG2-CANX-COX4 0 | HepG2-GM130-SQSTM1 0 | HepG2-TP53BP1-CLTA 0 | HepG2-TUBA1B-RELA 0 | WPMY1-ACTB-RAB5A 0 | WPMY1-CANX-COX4 0 | WPMY1-GM130-SQSTM1 0 | WPMY1-TP53BP1-CLTA 0 | WPMY1-TUBA1B-RELA 0

C#C[C@]1(O)CC[C@H]2[C@@H]3CCC4=CCCC[C@@H]4[C@H]3C(=C)C[C@@]21CC [desogestrel]
inactive: A549-ACTB-RAB5A 0 | A549-CANX-COX4 0 | A549-GM130-SQSTM1 0 | A549-TP53BP1-CLTA 0 | A549-TUBA1B-RELA 0 | HepG2-ACTB-RAB5A 0 | HepG2-CANX-COX4 0 | HepG2-GM130-SQSTM1 0 | HepG2-TP53BP1-CLTA 0 | HepG2-TUBA1B-RELA 0 | WPMY1-ACTB-RAB5A 0 | WPMY1-CANX-COX4 0 | WPMY1-GM130-SQSTM1 0 | WPMY1-TP53BP1-CLTA 0 | WPMY1-TUBA1B-RELA 0

CC(C)c1ccc(CC(=O)N2CCC[C@@H](c3cccc(OC(C)(C)C(=O)O)c3)C2)cc1
inactive: A549-ACTB-RAB5A 0 | A549-CANX-COX4 0 | A549-GM130-SQSTM1 0 | A549-TP53BP1-CLTA 0 | A549-TUBA1B-RELA 0 | HepG2-ACTB-RAB5A 0 | HepG2-CANX-COX4 0 | HepG2-GM130-SQSTM1 0 | HepG2-TP53BP1-CLTA 0 | HepG2-TUBA1B-RELA 0 | WPMY1-ACTB-RAB5A 0 | WPMY1-CANX-COX4 0 | WPMY1-GM130-SQSTM1 0 | WPMY1-TP53BP1-CLTA 0 | WPMY1-TUBA1B-RELA 0

O=C(Nc1cccc(Br)c1)c1cccc(S(=O)(=O)N2CCCCCC2)c1
inactive: A549-ACTB-RAB5A 0 | A549-CANX-COX4 0 | A549-GM130-SQSTM1 0 | A549-TP53BP1-CLTA 0 | A549-TUBA1B-RELA 0 | HepG2-ACTB-RAB5A 0 | HepG2-CANX-COX4 0 | HepG2-GM130-SQSTM1 0 | HepG2-TP53BP1-CLTA 0 | HepG2-TUBA1B-RELA 0 | WPMY1-ACTB-RAB5A 0 | WPMY1-CANX-COX4 0 | WPMY1-GM130-SQSTM1 0 | WPMY1-TP53BP1-CLTA 0 | WPMY1-TUBA1B-RELA 0

CC(=O)Nc1nnc(S(N)(=O)=O)s1 [acetazolamide]
inactive: A549-ACTB-RAB5A 0 | A549-CANX-COX4 0 | A549-GM130-SQSTM1 0 | A549-TP53BP1-CLTA 0 | A549-TUBA1B-RELA 0 | HepG2-ACTB-RAB5A 0 | HepG2-CANX-COX4 0 | HepG2-GM130-SQSTM1 0 | HepG2-TP53BP1-CLTA 0 | HepG2-TUBA1B-RELA 0 | WPMY1-ACTB-RAB5A 0 | WPMY1-CANX-COX4 0 | WPMY1-GM130-SQSTM1 0 | WPMY1-TP53BP1-CLTA 0 | WPMY1-TUBA1B-RELA 0

CC1(C)[C@@H](O)CC[C@]2(C)[C@H]3C(=O)C=C4[C@@H]5C[C@@](C)(C(=O)O)CC[C@]5(C)CC[C@@]4(C)[C@]3(C)CC[C@@H]12 [Glycyrrhetinic Acid]
inactive: A549-ACTB-RAB5A 0 | A549-CANX-COX4 0 | A549-GM130-SQSTM1 0 | A549-TP53BP1-CLTA 0 | A549-TUBA1B-RELA 0 | HepG2-ACTB-RAB5A 0 | HepG2-CANX-COX4 0 | HepG2-GM130-SQSTM1 0 | HepG2-TP53BP1-CLTA 0 | HepG2-TUBA1B-RELA 0 | WPMY1-ACTB-RAB5A 0 | WPMY1-CANX-COX4 0 | WPMY1-GM130-SQSTM1 0 | WPMY1-TP53BP1-CLTA 0 | WPMY1-TUBA1B-RELA 0

C[N+](C)(C)CCCCCC[N+](C)(C)C [Hexamethonium bromide]
inactive: A549-ACTB-RAB5A 0 | A549-CANX-COX4 0 | A549-GM130-SQSTM1 0 | A549-TP53BP1-CLTA 0 | A549-TUBA1B-RELA 0 | HepG2-ACTB-RAB5A 0 | HepG2-CANX-COX4 0 | HepG2-GM130-SQSTM1 0 | HepG2-TP53BP1-CLTA 0 | HepG2-TUBA1B-RELA 0 | WPMY1-ACTB-RAB5A 0 | WPMY1-CANX-COX4 0 | WPMY1-GM130-SQSTM1 0 | WPMY1-TP53BP1-CLTA 0 | WPMY1-TUBA1B-RELA 0

CN(C)CCOC(=O)C(c1ccccc1)C1(O)CCCC1 (stereo not given) [cyclopentolate]
inactive: A549-ACTB-RAB5A 0 | A549-CANX-COX4 0 | A549-GM130-SQSTM1 0 | A549-TP53BP1-CLTA 0 | A549-TUBA1B-RELA 0 | HepG2-ACTB-RAB5A 0 | HepG2-CANX-COX4 0 | HepG2-GM130-SQSTM1 0 | HepG2-TP53BP1-CLTA 0 | HepG2-TUBA1B-RELA 0 | WPMY1-ACTB-RAB5A 0 | WPMY1-CANX-COX4 0 | WPMY1-GM130-SQSTM1 0 | WPMY1-TP53BP1-CLTA 0 | WPMY1-TUBA1B-RELA 0

O=C(O)[C@]1(O)C[C@H](O)[C@@H](O)[C@@H](O)C1 [Quinic acid]
inactive: A549-ACTB-RAB5A 0 | A549-CANX-COX4 0 | A549-GM130-SQSTM1 0 | A549-TP53BP1-CLTA 0 | A549-TUBA1B-RELA 0 | HepG2-ACTB-RAB5A 0 | HepG2-CANX-COX4 0 | HepG2-GM130-SQSTM1 0 | HepG2-TP53BP1-CLTA 0 | HepG2-TUBA1B-RELA 0 | WPMY1-ACTB-RAB5A 0 | WPMY1-CANX-COX4 0 | WPMY1-GM130-SQSTM1 0 | WPMY1-TP53BP1-CLTA 0 | WPMY1-TUBA1B-RELA 0

S=P(N1CC1)(N1CC1)N1CC1 [thiotepa]
inactive: A549-ACTB-RAB5A 0 | A549-CANX-COX4 0 | A549-GM130-SQSTM1 0 | A549-TP53BP1-CLTA 0 | A549-TUBA1B-RELA 0 | HepG2-ACTB-RAB5A 0 | HepG2-CANX-COX4 0 | HepG2-GM130-SQSTM1 0 | HepG2-TP53BP1-CLTA 0 | HepG2-TUBA1B-RELA 0 | WPMY1-ACTB-RAB5A 0 | WPMY1-CANX-COX4 0 | WPMY1-GM130-SQSTM1 0 | WPMY1-TP53BP1-CLTA 0 | WPMY1-TUBA1B-RELA 0
